From PubChem BioAssay come the findings set out here.

As usually defined, the inhibition is the change of the read-out against control, counted positive when it falls.

The structures appear in SMILES notation. The source made the active and inactive calls.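 Rule for the calls, unless noted: active = NADPH fluorescence slope more negative than the mean of all samples by about 3 SD, 99.7% confidence; inactive = the rest.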

Assay [1] in a line: inhibitors of TNFa-induced NFkB p65 translocation, primary screen, imaging, HUVEC, MLSMR starter and 10KST1 sets (AID 438;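 active = inhibition above 20% together with a positive visual image hit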;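 note: compound added about 3h40 before a 20 min TNFalpha stimulation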;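 for inhibition: signal is the nuclear over cytoplasmic p65 intensity ratio per well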). The settings on record: HUVEC TNFa-induced p65 nuclear translocation; cell count: measured here: nuclei count (cytotoxicity indicator), at 2.08 µM; inhibition: at 2 µM, stronger effect = higher value, 0% TNFa-plus-vehicle, 100% no-TNFa wells.
Assay [2] in a line: reduction of polyQ htt aggregates in cells – imaging, exon1htt(103Q)mCFP cells, high-content imaging, primary screen (AID 483;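 active = visual image review flags a hit and inhibition of aggregation exceeds 20%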;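 note: compound exposure lasted 3 days before fixation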;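 for nuclei count: percent of the per-plate median nuclei count of sample wells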). The settings on record: exon1htt(103Q)mCFP cell line, aggregate imaging, at 2 µM; inhibition of aggregation: stronger effect = higher value; nuclei count: measured here: cell count, toxicity.
The nature of assay [3]: endothelial E-selectin expression blockers – imaging, HUVEC, immunofluorescence, MLSMR starter and 10KST1 sets, primary screen (AID 487;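 active = visually confirmed hit in the image check and inhibition above 20%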;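 for inhibition: signal is fraction of cell area covered by stained E-selectin grains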;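 for nuclei count: 100% = median nuclei count of all wells on the same plate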). The settings on record: HUVEC TNFalpha-induced E-selectin immunofluorescence imaging, at 2 µM; inhibition: stronger effect = higher value; nuclei count: measured here: cell number, toxicity.
For assay [4], the target named is Voltage-gated potassium channel subunit beta-2 (Rattus norvegicus) (UniProt P62483). The experiment in a line: inhibitors of rat Kvbeta2 reductase activity – biochemical, NADPH fluorescence, primary screen (AID 622;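 active = fluorescence slope higher than the sample average by over 3 SD, cut at about -0.22 in these data, passing the limit was not always enough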;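 note: slope of raw intensity against log time taken from 70 to 1610 s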). Conditions: recombinant KvBeta, 4-cyanobenzaldehyde reduction, at 10 µM, stronger effect = higher value.
Assay [5] shares this target. In words: enhancers of rat Kvbeta2 NADPH turnover – biochemical, NADPH fluorescence, primary screen (AID 623).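 Note: fluorescence intensity change per second fitted from 20 to 320 s.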 The settings on record: Recombinant KvBeta, NADPH fluorescence decrease slope, 10 min; at 10 µM; stronger effect = lower value.
Assay [6] addresses Alpha-2C adrenergic receptor (Homo sapiens) (UniProt P18825). The experiment in a line: compounds altering alpha2C-coupled GIRK flux – cell-based, HEK293 alpha2C/GIRK1/2, thallium flux, primary screen (AID 624;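 active = fluorescence slope after compound addition differing from the mean of all screened samples at 99.7% confidence, in either direction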;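 note: slope of fluorescence ratio to pre-addition baseline per second over 15 to 24 s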). The settings on record: thallium flux BTC fluorescence, at 10 µM, actives lie on both sides.
A short description of assay [7]: blockers of RIG-like receptor reporter activation – cell-based, Sendai virus stimulus, luciferase, 10K MLSCN set, TLR/RLR signaling modifier project, primary screen (AID 602276;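 active = inhibition at or above 50% at 10 µM; inactive = inhibition below 50%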;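 note: firefly luciferase from ISG56 promoter only with Renilla not read in this screen; 0% = Sendai virus plus DMSO and 100% = medium plus DMSO without virus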). The settings on record: HEK293 RL24 IRF3 luciferase reporter, at 10 µM, stronger effect = higher value. (In general: In a reporter assay the amount or activity of a reporter protein is the signal.)
Assay [8] is described as follows: TLR3 IRF3 reporter activation blockers – cell-based, poly I:C stimulus, luciferase, 10K MLSCN set, primary screen (AID 602277;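 active = inhibition of the reporter signal at or above 50%; inactive = inhibition below 50%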). Conditions: HEK293-TLR3 RL24 IRF3 luciferase reporter, at 10 µM, stronger effect = higher value.

Alpha-2C adrenergic receptor (Homo sapiens), sequence (P18825 whole entry, looked up): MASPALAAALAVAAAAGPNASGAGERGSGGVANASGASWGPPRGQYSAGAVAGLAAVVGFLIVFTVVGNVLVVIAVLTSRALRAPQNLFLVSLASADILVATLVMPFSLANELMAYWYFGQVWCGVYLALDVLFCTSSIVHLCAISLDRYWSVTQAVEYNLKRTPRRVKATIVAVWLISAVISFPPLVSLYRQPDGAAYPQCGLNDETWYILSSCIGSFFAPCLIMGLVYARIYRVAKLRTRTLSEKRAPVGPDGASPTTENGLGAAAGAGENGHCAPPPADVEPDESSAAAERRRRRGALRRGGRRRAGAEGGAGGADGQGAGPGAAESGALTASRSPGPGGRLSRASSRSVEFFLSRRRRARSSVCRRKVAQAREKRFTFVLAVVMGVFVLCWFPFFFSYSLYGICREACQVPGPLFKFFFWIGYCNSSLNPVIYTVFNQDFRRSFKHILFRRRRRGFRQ
Voltage-gated potassium channel subunit beta-2 (Rattus norvegicus), sequence (P62483 whole entry, looked up): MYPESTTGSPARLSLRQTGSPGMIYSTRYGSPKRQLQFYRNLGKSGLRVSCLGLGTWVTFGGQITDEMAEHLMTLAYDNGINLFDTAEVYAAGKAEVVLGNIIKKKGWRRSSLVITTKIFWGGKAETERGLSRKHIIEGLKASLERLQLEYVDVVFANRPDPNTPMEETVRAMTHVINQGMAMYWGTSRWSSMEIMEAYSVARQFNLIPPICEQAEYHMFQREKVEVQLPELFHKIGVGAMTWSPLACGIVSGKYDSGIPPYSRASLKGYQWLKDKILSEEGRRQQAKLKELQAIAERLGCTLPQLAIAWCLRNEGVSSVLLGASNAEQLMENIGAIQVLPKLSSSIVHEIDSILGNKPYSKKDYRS

On to `Cc1cc2oc(=O)cc(C)c2c(=O)o1`, for which the cell count in assay [1] was 411. Also, the inhibition in assay [1] was -15.8% (inactive); in assay [3] it was -2.6% (inactive); in assay [7], -5.14% (inactive); in assay [8] it was -17.4% (inactive). The inhibition of aggregation in assay [2] is -0.8% (inactive). Moreover, the nuclei count in assay [2] stood at 105%; in assay [3], 115%. Further, the fluorescence slope in assay [4] is -0.391 (inactive). Further, the NADPH fluorescence slope in assay [5] was 3.6e-05 (inactive). Further, the slope in assay [6] was 0.00528 (inactive).
For `Cn1c(C(=O)N2CCN(C(=O)c3ccco3)CC2)cc2c(=O)n3ccccc3nc21`, in assay [1], the cell count amounted to 323. The inhibition is -3.3% (inactive) in assay [1], -116% (inactive) in assay [3], 10.9% (inactive) in assay [7] and 18% (inactive) in assay [8]. Also, in assay [2], the inhibition of aggregation is -13.8% (inactive). Further, the nuclei count worked out at 111% in assay [2] and 118% in assay [3]. In assay [4], the fluorescence slope was -0.00798 (active). For the same molecule, the NADPH fluorescence slope in assay [5] is 7.5e-06 (inactive). Also, in assay [6], the slope is 0.00582 (inactive).
Turning to `CC(=O)Oc1ccc(-c2ccc(C(=O)O)cc2)cc1`, the cell count in assay [1] amounted to 385. Besides, the inhibition in assay [1] is -6.5% (inactive); in assay [3], 35.1% (inactive); in assay [7] it was 4.99% (inactive); in assay [8], 14.8% (inactive). Also, in assay [2], the inhibition of aggregation was 17.9% (inactive). The nuclei count in assay [2] was 99.6%; in assay [3], 102%. Further, the fluorescence slope in assay [4] was -0.315 (inactive). Moreover, in assay [5], the NADPH fluorescence slope was -7.2e-06 (inactive). In assay [6], the slope is 0.00672 (inactive).
Take `O=C(Nc1ccc(NC(=O)c2ccco2)nc1)c1cccnc1`: the cell count in assay [1] is 505. Moreover, the inhibition is 19.2% (inactive) in assay [1], 1% (inactive) in assay [3], -21.2% (inactive) in assay [7] and -50% (inactive) in assay [8]. Further, in assay [2], the inhibition of aggregation was -0.5% (inactive). The values for the nuclei count in assay [2] and in assay [3] were 93.2% and 89.3%, respectively. Further, in assay [4], the fluorescence slope was -0.472 (inactive). Moreover, the NADPH fluorescence slope in assay [5] is -2.2e-05 (inactive). In assay [6], the slope was 0.00492 (inactive).
Turning to `Cn1c(=O)c2c(nc(-n3ccnc3)n2C)n(C)c1=O`, the cell count in assay [1] was 311. In addition, the inhibition was -8.5% (inactive) in assay [1], -22.1% (inactive) in assay [3], 15.7% (inactive) in assay [7] and 17.1% (inactive) in assay [8]. In assay [2], the inhibition of aggregation was 14.2% (inactive). The results for the nuclei count in assay [2] and in assay [3] were 85.8% and 104%, respectively. Besides, the fluorescence slope in assay [4] was -0.362 (inactive). The NADPH fluorescence slope in assay [5] is 8.4e-06 (inactive). Further, the slope in assay [6] is 0.00573 (inactive).
On to `CN(C)c1ccc(/C(=N\O)c2ccccc2)cc1`, for which the cell count in assay [1] is 429. The inhibition is 1.2% (inactive) in assay [1], 25.3% (inactive) in assay [3], -24.9% (inactive) in assay [7] and -21.7% (inactive) in assay [8]. For the same molecule, the inhibition of aggregation in assay [2] is -6.9% (inactive). In addition, the nuclei count in assay [2] was found to be 93.6%; in assay [3], 103%. Besides, in assay [4], the fluorescence slope is -0.465 (inactive). The NADPH fluorescence slope in assay [5] was 1.6e-05 (inactive). Further, the slope in assay [6] is 0.00326 (inactive).
Regarding `Fc1ccc(-c2ccc(-c3nn4c(-c5ccco5)nnc4s3)o2)cc1`, in assay [1], the cell count came out at 243. The inhibition in assay [1] is -2.4% (inactive); in assay [3] it was -25.8% (inactive); in assay [7], -5.55% (inactive); in assay [8] it was -13.1% (inactive). In addition, the inhibition of aggregation in assay [2] was 1.7% (inactive). Further, the nuclei count in assay [2] was 92.7%; in assay [3] it was 101%. Also, in assay [4], the fluorescence slope was -0.394 (inactive). In assay [5], the NADPH fluorescence slope was -3e-05 (inactive). In addition, the slope in assay [6] is 0.00935 (inactive).
For the molecule `S=c1[nH]nc(Cc2ccccc2)n1Cc1ccco1`, the cell count in assay [1] came out at 769. For the same molecule, the inhibition is -8% (inactive) in assay [1], -2.6% (inactive) in assay [3], 5.02% (inactive) in assay [7] and 9.76% (inactive) in assay [8]. Besides, the inhibition of aggregation in assay [2] was 3% (inactive). In addition, the values for the nuclei count in assay [2] and in assay [3] were 101% and 102%, respectively. Besides, the fluorescence slope in assay [4] is -0.499 (inactive). In addition, the NADPH fluorescence slope in assay [5] was -7e-05 (inactive). Further, the slope in assay [6] was 0.00544 (inactive).
`O=C(CSc1nc2ncccc2[nH]1)Nc1ccc2c(c1)OCCO2`: in assay [1], the cell count stood at 507. Also, the inhibition in assay [1] is 1.7% (inactive); in assay [3], -113% (inactive); in assay [7], -4.29% (inactive); in assay [8], -22.7% (inactive). The inhibition of aggregation in assay [2] is 10.1% (inactive). For the same molecule, the figures for the nuclei count in assay [2] and in assay [3] were 87.8% and 177%, respectively. Further, in assay [4], the fluorescence slope was -0.509 (inactive). In assay [5], the NADPH fluorescence slope is 2.9e-05 (inactive). For the same molecule, in assay [6], the slope is 0.00643 (inactive).
Turning to `CC(C)n1c(NCc2c[nH]c3ccccc23)nc2ccccc21`, the cell count in assay [1] was found to be 489. The inhibition in assay [1] was 1% (inactive); in assay [3], -5.1% (inactive); in assay [7], -4.81% (inactive); in assay [8] it was -0.81% (inactive). Moreover, in assay [2], the inhibition of aggregation was 20.3% (inactive). Also, the figures for the nuclei count in assay [2] and in assay [3] were 54.6% and 86.6%, respectively. Moreover, the fluorescence slope in assay [4] is -0.511 (inactive). In addition, the NADPH fluorescence slope in assay [5] was -4.3e-05 (inactive). Moreover, in assay [6], the slope is 0.00272 (inactive).
Consider `COc1ccc(NC(=O)CSc2nnc(-c3ccccc3)n2N)cc1`, for which the cell count in assay [1] amounted to 438. Further, the inhibition is 0% (inactive) in assay [1], -13.6% (inactive) in assay [3], 15.8% (inactive) in assay [7] and 24% (inactive) in assay [8]. Moreover, the inhibition of aggregation in assay [2] is 4.9% (inactive). Moreover, the nuclei count is 103% in assay [2] and 114% in assay [3]. For the same molecule, the fluorescence slope in assay [4] is -0.38 (inactive). In assay [5], the NADPH fluorescence slope was 9.8e-06 (inactive). In addition, the slope in assay [6] is 0.00577 (inactive).
For the molecule `O=C(OCC#CCSc1nc2ccccc2s1)c1ccco1`, the cell count in assay [1] came out at 639. In addition, the inhibition was -19.8% (inactive) in assay [1], -28.5% (inactive) in assay [3], -14.4% (inactive) in assay [7] and -21.9% (inactive) in assay [8]. Moreover, the inhibition of aggregation in assay [2] is -8.9% (inactive). Also, the figures for the nuclei count in assay [2] and in assay [3] were 116% and 100%, respectively. Also, in assay [4], the fluorescence slope is -0.471 (inactive). In assay [5], the NADPH fluorescence slope is 2.6e-05 (inactive). Also, the slope in assay [6] is 0.00607 (inactive).
For `Nc1nc2n(n1)C(c1c(F)cccc1Cl)CC(c1ccc(F)cc1)N2` (centres undefined), the cell count in assay [1] was determined as 868. In addition, the inhibition in assay [1] is 3.5% (inactive); in assay [3], -37% (inactive); in assay [7], -2.35% (inactive); in assay [8] it was 25.6% (inactive). Moreover, in assay [2], the inhibition of aggregation was -46.8% (inactive). Moreover, the nuclei count turned out to be 117% in assay [2] and 110% in assay [3]. The fluorescence slope in assay [4] is -0.455 (inactive). Also, the NADPH fluorescence slope in assay [5] was -1.9e-05 (inactive). The slope in assay [6] was 0.0048 (inactive).
Take `O=S(=O)(c1ccc2ccccc2c1)N1CCCCC1`: in assay [1], the cell count was determined as 424. Further, the inhibition in assay [1] is 2.6% (inactive); in assay [3], 20.8% (inactive); in assay [7], 13.9% (inactive); in assay [8] it was 33.1% (inactive). Besides, the inhibition of aggregation in assay [2] is 7% (inactive). Further, the nuclei count in assay [2] and in assay [3] was 104% throughout. Also, the fluorescence slope in assay [4] was -0.413 (inactive). Besides, the NADPH fluorescence slope in assay [5] was -2.4e-06 (inactive). Also, the slope in assay [6] was 0.00701 (inactive).
